Compound activity (PubChem)
An excerpt weighted towards active compounds, which were near 8% of everything screened.
FMDV antiviral – antivirals against foot and mouth disease virus; FMDV antiviral cell-based qHTS; Potency, µM (highest dose often 57.9 µM), hits mostly inhibitors; 1.2% of 410,000 active; calls by dose curve; tested in HEK293T cells; further: read-out not given here; nearly all actives have a fitted effect of over 45% in size
Marburg entry inh – Marburg virus entry inhibition. Marburg virus pseudotyped entry inhibition, cell reporter. Potency, µM (top dose mostly 37.8 µM), actives largely listed as inhibitors. 1.8% of 300,000 active. AID 540276; calls by dose curve; tested in HEK293 cells
HCMV inh – human cytomegalovirus inhibition; 4.5% of 410,000 active; HFF cells, HCMV-luciferase reporter, 72 h; active compounds read low; AID 1259415; activity change, negative = inhibition, % at 57.5 µM; in the data active means activity change below about -60%; inconclusive means no clear call, values can overlap the other calls; inactive means above about -39%
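Compounds were evaluated in HFFs infected with an HCMV luciferase reporter virus (MOI 1 PFU/cell). Luciferase in lysates collected 72 h post infection served as the replication measure.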
HCV inhibitor – HCV inhibition; Huh7.5.1 HCVcc-Cre infection, luciferase reporter, 44 h; Potency, µM (series often up to 41.8 µM), hits mostly inhibitors; 3.4% of 340,000 active; AID 651820; active means well fitted inhibition curve with a large enough effect; inconclusive means small, poorly fitted or top-dose-only effect, or another doubt; inactive means no such curve, though single readings can be large or run the other way
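Luciferase read-out (15 sec integration) after a 15 min room-temperature substrate step quantifies HCVcc-Cre infection. Cells, 1,000 per well, had compound added 4 h post-plating, then virus at ~0.5 moi, and were cultured 44 h.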
SARS PLP yeast – blocks SARS-CoV papain-like protease in a yeast assay. S. cerevisiae expressing SARS-CoV PLpro, growth rescue. Potency, µM (titrated, usually from 32.9 µM), most hits filed as activators. 0.19% of 330,000 active. AID 485353; calls by dose curve; further: nearly all actives have a fitted effect of over 55% in size
Lassa entry inh – Lassa virus entry inhibition; Lassa virus pseudotype entry inhibition, cell reporter; Potency, µM (titrated, usually from 37.9 µM), hits mostly inhibitors; 1.2% of 300,000 active; AID 540256; calls by dose curve; tested in HEK293 cells; further: nearly all actives have a fitted effect of over 50% in size
Numbers stand for hits; n = inactive; u = inconclusive; x = no result given; + = active, no number.

SMILES	FMDV antiviral	Marburg entry inh	HCMV inh	HCV inhibitor	SARS PLP yeast	Lassa entry inh
O=C(O)CSc1ncnc2sc(-c3ccccc3)cc12	n	u	n	n	n	n
Cc1ccc2nc(NC(=O)c3ccc(-c4nc5ccccc5s4)s3)sc2c1	n	n	n	n	n	n
N[C@H](C(=O)O)[C@H]1C[C@H]1C(=O)O	n	x	x	x	x	x
COc1ccc(CNC(=O)CCC(=O)N2CC3CCCN3c3ccccc32)cc1 (stereo not given)	n	x	n	x	x	n
CC(=O)c1c(C)[nH]c(C(=O)CSc2nnc(-c3ccccc3)o2)c1C	u	u	n	8.91µM	n	u
Cc1cccc(/C=N/NC(=O)c2ccc3c(c2)OCCO3)c1O	x	x	-97.9	x	n	x
COc1ccc(CN2CCN(Cc3nc4ccccc4s3)CC2CCO)c(C)c1C (stereo not given)	u	x	n	6.3µM	n	x
c1ccc2sc(-c3ccc4c(c3)OCO4)nc2c1	n	u	x	u	n	9.2µM
O=C(Nc1ccc2c(c1)OCCO2)c1c(Cl)cccc1Cl	n	x	-85	x	x	x
C#CCOCCOCCOCCNc1nc(N2CCN(C(=O)CCCCCCCCCCNC(=O)Cn3cc(C[C@@H](C)O)nn3)CC2)nc(N2CCN(C(=O)CCCCCCCCCCNC(=O)[C@@H]([C@H](C)CC)n3cc(CCCCCN)nn3)CC2)n1	35µM	x	x	u	n	x
Cc1cc(C)cc(N(C(=O)CNC(=O)c2ccco2)C(C(=O)NC2CCCC2)c2ccncc2)c1 (stereo not given)	n	n	-67.4	n	n	u
N#C/C(N=Nc1ccccc1O)=N\Nc1ccccc1O	u	x	-99.4	11.2µM	n	x
COc1ccc(C(=O)NNC(=O)C(=O)N2CCCCC2)cc1OC	n	n	n	n	n	n
CCCc1nnc(NC(=O)c2ccc(S(=O)(=O)N(C)c3ccccc3OC)cc2)s1	u	n	n	n	n	n
CCC1CCCCN1Cc1cn2c(-c3ccc(Br)cc3)nnc2s1 (stereo not given)	n	x	n	x	x	n
Cc1cc(C)c2nc(SCC#N)cc(C)c2c1	x	n	n	u	n	n
Cc1c(CCC(=O)NCCc2ccc(Cl)cc2)c(=O)oc2c(C)c(O)ccc12	n	n	n	x	x	n
OC1CCCN(CC(O)COc2ccc(-c3ccccc3)cc2)C1 (stereo not given)	n	u	n	u	n	n
CCOC(=O)c1cnc2c(OC)cccc2c1NCc1cccnc1	u	x	-62.3	n	n	x
O=C(OCn1nnc2ccccc2c1=O)c1cccnc1	n	n	n	n	n	n
CC(O)CSc1nc2c(c(=O)[nH]c(=O)n2C)n1CC(O)COc1ccccc1 (stereo not given)	n	x	-93.6	n	n	x
O=c1c2ccccc2nnn1CSc1nnc(-c2cccs2)n1Cc1ccccc1	u	0.82µM	u	u	n	u
c1ccc(-c2cn3c(n2)-c2ccccc2C3)cc1	n	u	n	n	n	4.5µM
COc1cccc(NC(=S)N(CCCN2CCC(C)CC2)Cc2cccs2)c1	n	u	n	u	n	n
COc1ccc2c3c(cccc13)C(=O)CC2	n	n	-71	n	n	n
SMILES	FMDV antiviral	Marburg entry inh	HCMV inh	HCV inhibitor	SARS PLP yeast	Lassa entry inh
CCc1nc(SCC(=O)N2CCN(c3ccccc3)CC2)c2c(=O)n(C)c(=O)n(C)c2n1	x	x	x	x	n	x
CCN(c1ccccc1)S(=O)(=O)c1ccc(NC(=S)NC(=O)c2cccs2)cc1	u	u	u	10µM	n	u
CCOC(=O)c1c(C)oc2c1c(C(c1ccncc1)N1CCOCC1)c(O)c1ccccc12 (stereo not given)	n	u	n	12.6µM	n	u
O=[N+]([O-])c1cc(CN2CCN(c3ccccc3)CC2)c(O)c2ncccc12	n	u	-89	u	n	u
Cc1ccc(Cl)cc1N1CCN(c2cccc[n+]2C)CC1	n	u	-93	n	n	n
COCC(C)NC(=S)NC(=O)c1cc(S(=O)(=O)N2CCOCC2)ccc1C (stereo not given)	n	n	u	n	n	n
Cc1ccc(CSc2nc3ccccc3cc2C=O)cc1	u	u	-97	u	n	u
O=C(CSc1nnc(SCc2ccccc2)s1)N/N=C/c1c(Cl)cccc1Cl	n	u	u	n	n	n
COc1ccc(COC(=O)N/N=C2\C[C@@H](O)[C@@H](O)[C@@H]3[C@@H]4C(=O)N(Cc5ccccc5)C(=O)[C@@H]4CC[C@H]23)cc1	x	n	x	x	x	x
CCOc1ccc(CN2CCc3nc(N4CCN(c5ncccn5)CC4)ncc3C2)cc1OC	u	x	u	x	x	n
O=C(CSc1nc2ccccc2nc1Cc1ccccc1)Nc1ccc2c(c1)OCO2	n	x	n	x	x	n
O=C(Nc1ccc(NC(=S)NC(=O)c2cccs2)cc1)c1ccco1	n	u	-86.8	n	n	n
Cn1cnc(CCNC(=O)[C@@H]2[C@@H](CO)[C@@H]3Cn4c(cccc4=O)[C@H]2N3C(=O)Nc2ccccc2)c1	x	x	n	x	x	x
CCC(=O)N1CCc2cc(S(=O)(=O)NC(C(=O)NCCc3ccccc3)C(C)C)ccc21 (stereo not given)	n	n	n	x	x	n
COc1ccccc1N(CC1CO1)S(=O)(=O)c1ccccc1 (stereo not given)	n	n	n	n	n	n
Cc1ccc(-n2cc(-c3ccccc3)c3c(N4CCOCC4)ncnc32)cc1	u	u	n	u	n	n
C/C(N)=C(/C#N)C(=O)CSc1cc(C)c2cc(C)cc(C)c2n1	n	n	n	10µM	n	n
O=C(CCN1C(=O)C2C3C=CC(C3)C2C1=O)N1CCN(c2ccccn2)CC1 (stereo not given)	n	n	n	n	n	n
Nc1ccc2cc(Br)ccc2c1	u	n	n	n	n	n
CCCN(C/C=C/I)C1CCc2cccc(O)c2C1 (stereo not given)	n	x	x	x	x	x
CCC1(c2cccc(O)c2)CCCCN(C)C1 (stereo not given)	n	x	-68.2	n	x	x
Cc1cccc(C)c1NC(=O)Cn1c(=O)n(Cc2ccc3c(c2)OCO3)c(=O)c2oc3ccccc3c21	n	x	n	x	x	n
COC(=O)c1ccc(C2C=C(c3ccc(Cl)cc3)Nc3nc4ccccc4n32)cc1 (stereo not given)	n	x	n	x	x	u
Cc1ccccc1-c1nc(CN2CCC(C(=O)NCCCN3CCCC3)CC2)c(C)o1	n	u	n	14µM	n	u
CSc1nc(NC2CCCC2)c([N+](=O)[O-])c(NC2CCCC2)n1	n	x	x	x	x	x
SMILES	FMDV antiviral	Marburg entry inh	HCMV inh	HCV inhibitor	SARS PLP yeast	Lassa entry inh
O=C(c1ccc(-c2nc3ccccc3s2)s1)N1CCOCC1	8.9µM	u	-72	u	n	3.5µM
Cc1ccc(C(=O)N2CC=C(c3ccccc3)CC2)o1	n	n	n	11.2µM	n	n
N#Cc1ccccc1-c1ccc2ncnc(NCc3cccs3)c2c1	n	x	x	x	x	x
CCc1ccc2nc(Nc3nc(COC)cc(=O)[nH]3)nc(C)c2c1	n	n	n	u	n	n
CC(C)(C)C1CCC(C(=O)OCC(=O)Nc2ccc3[nH]c(=O)[nH]c3c2)CC1 (stereo not given)	n	u	-72	n	n	n
Cc1ccc(S(=O)(=O)N(CCC(=O)NCc2ccccc2F)c2ccccc2)cc1	n	x	n	n	n	x
NC(=S)n1[nH]c(-c2ccc([N+](=O)[O-])cc2)c(N=Nc2cccc(Cl)c2)c1=O	u	u	-101	13µM	n	u
O=C(Nc1cccnc1)C1Cc2c(-c3ccccc3Oc3ccccc3)ccnc2O1 (stereo not given)	u	x	n	x	x	x
